The panel holds about 83,000 compounds, 20% with a hit somewhere; the sample as a whole holds those more often.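 Plates (96-well) were seeded with cells, treated with compound at one concentration, and incubated for 48 hours before percent growth was determined.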 Unmarked numbers belong to inactive results. The source made the active and inactive calls. How the source made its calls: active means growth percent below 10; inactive means the rest.

Among the test systems are SK-MEL-2 melanoma; EKVX NSCLC; SN12C renal; UO-31 renal; TK-10 renal; ACHN renal; CAKI-1 renal; A498 renal; CCRF-CEM leukemia; MOLT-4 leukemia; SR leukemia; RPMI-8226 leukemia; OVCAR-8 ovarian; OVCAR-5 ovarian; OVCAR-4 ovarian; SK-OV-3 ovarian; IGROV1 ovarian; HS 578T breast; NCI/ADR-RES ovarian; OVCAR-3 ovarian.
Experiment in all cases: NCI-60 one-dose screen, 48 h (100 = growth as untreated, 0 = no growth, -100 = all killed)
Holding throughout (conditions): 10 µM unless noted

As to `Cc1cccc(-c2nc(Nc3ccc4ncsc4c3)c3ccccc3n2)n1`, the growth was 83.8% with SK-MEL-2 melanoma; 79.1% in the experiment on EKVX NSCLC; 92% with SN12C renal; 69.1% in the experiment on UO-31 renal; 87.2% in the experiment on TK-10 renal; 91.9% with ACHN renal. The growth in the experiment on CAKI-1 renal is 105%; in the experiment on A498 renal, 83.6%; in the experiment on CCRF-CEM leukemia, 37.5%; with MOLT-4 leukemia, 64.2%; in the experiment on SR leukemia, 69.2%; in the experiment on RPMI-8226 leukemia, 30.6%. Also, the growth in the experiment on OVCAR-8 ovarian was 53.4%; with OVCAR-5 ovarian, 97.7%; in the experiment with OVCAR-4 ovarian, 30.7%; in the experiment on SK-OV-3 ovarian it was 113%; with IGROV1 ovarian, 16.6%; with HS 578T breast, 116%. The growth with NCI/ADR-RES ovarian is 86.9%.

For `Oc1c(CN2CCCC2)cc(CSCc2ccccc2)c2cccnc12`, the growth in the experiment with SK-MEL-2 melanoma is 11.3%; in the experiment on EKVX NSCLC, 37%; with SN12C renal, 17.6%; with UO-31 renal, -18% (active); in the experiment on TK-10 renal, 22.4%; in the experiment on ACHN renal, 5.28% (active). Besides, the growth was 7.37% (active) with CAKI-1 renal; 9.44% (active) with A498 renal; -14.9% (active) in the experiment with CCRF-CEM leukemia; -14.4% (active) in the experiment with MOLT-4 leukemia; -7.76% (active) in the experiment on SR leukemia; 7.56% (active) in the experiment on RPMI-8226 leukemia. In addition, the growth in the experiment with OVCAR-8 ovarian is 7.91% (active); in the experiment on OVCAR-5 ovarian, 41.8%; in the experiment on OVCAR-4 ovarian, -2.42% (active); in the experiment on SK-OV-3 ovarian, -15.6% (active); in the experiment on IGROV1 ovarian, -3.98% (active); in the experiment with HS 578T breast, 64.5%. In addition, the growth in the experiment with NCI/ADR-RES ovarian was -46.4% (active).

Take `Cc1ccc(C=C2C(=O)NC(=O)NC2=O)cc1`: the growth in the experiment on SK-MEL-2 melanoma was 104%; in the experiment with EKVX NSCLC, 101%; in the experiment with SN12C renal, 99.2%; in the experiment on UO-31 renal, 89.9%; with TK-10 renal it was 97.8%; in the experiment on ACHN renal it was 110%. In addition, the growth in the experiment with CAKI-1 renal was 100%; in the experiment on A498 renal it was 105%; in the experiment on CCRF-CEM leukemia it was 103%; with MOLT-4 leukemia, 95.1%; with SR leukemia it was 96.9%; with RPMI-8226 leukemia, 103%. For the same compound, the growth in the experiment on OVCAR-8 ovarian is 100%; in the experiment on OVCAR-5 ovarian it was 107%; in the experiment on OVCAR-4 ovarian, 110%; in the experiment on SK-OV-3 ovarian it was 105%; with IGROV1 ovarian it was 104%; in the experiment with OVCAR-3 ovarian it was 105%. Also, the growth in the experiment on HS 578T breast is 105%; with NCI/ADR-RES ovarian it was 102%.

Regarding `FC(F)(F)Oc1cccc(-c2cnc3ccc(-c4ccncc4)nn23)c1`, the growth in the experiment on SK-MEL-2 melanoma is -21.7% (active); with EKVX NSCLC, 28.4%; in the experiment on SN12C renal, 13.2%; in the experiment with UO-31 renal, 0.42% (active); in the experiment on TK-10 renal it was 17.3%; with ACHN renal, -0.133% (active). Further, the growth was 7.75% (active) in the experiment on CAKI-1 renal; 23% in the experiment with A498 renal; 4.57% (active) in the experiment on CCRF-CEM leukemia; 4.08% (active) in the experiment with MOLT-4 leukemia; 4.36% (active) in the experiment with SR leukemia; 15.9% in the experiment on RPMI-8226 leukemia. The growth in the experiment on OVCAR-8 ovarian is 14.3%; in the experiment with OVCAR-5 ovarian, 16.5%; in the experiment on OVCAR-4 ovarian it was 47%; in the experiment on SK-OV-3 ovarian it was -19.3% (active); in the experiment on IGROV1 ovarian it was 12.1%; with OVCAR-3 ovarian, 8.85% (active). Also, the growth in the experiment with HS 578T breast is 23.4%; in the experiment on NCI/ADR-RES ovarian it was 11.6%.

Turning to `O=S(=O)(NCCNc1nccc(-c2c(-c3ccc(F)c(O)c3)nc3sccn23)n1)c1ccc(F)cc1`, the growth in the experiment with SK-MEL-2 melanoma was 12.3%; in the experiment on EKVX NSCLC it was 55.7%; in the experiment with SN12C renal, 28.5%; in the experiment with UO-31 renal it was 3.56% (active); in the experiment with TK-10 renal, 83.5%; in the experiment on ACHN renal, 19.7%. Moreover, the growth was 20.6% with CAKI-1 renal; 70.9% in the experiment with A498 renal; 12.7% in the experiment with CCRF-CEM leukemia; 11.7% in the experiment with MOLT-4 leukemia; 1.25% (active) with SR leukemia; 11.5% with RPMI-8226 leukemia. In addition, the growth with OVCAR-8 ovarian is 29%; with OVCAR-5 ovarian it was 67.9%; in the experiment with OVCAR-4 ovarian, 31.5%; in the experiment with SK-OV-3 ovarian it was 36.1%; with IGROV1 ovarian it was 12.2%; in the experiment on HS 578T breast it was 26.9%. Besides, the growth in the experiment with NCI/ADR-RES ovarian is 92.6%.

For `O=C(N/N=C/c1cc(Cl)ccc1O)c1ccccc1Nc1ccnc(C(F)(F)F)c1`, the growth in the experiment on SK-MEL-2 melanoma is 90.7%; in the experiment with EKVX NSCLC it was 22.9%; with SN12C renal, 20.7%; in the experiment with UO-31 renal, 21.1%; in the experiment with TK-10 renal, 46.4%; in the experiment with ACHN renal it was 14.9%. In addition, the growth in the experiment with CAKI-1 renal is 34.6%; with A498 renal it was 65.7%; in the experiment on CCRF-CEM leukemia, 12.4%; in the experiment on MOLT-4 leukemia, 55%; with SR leukemia, 105%; in the experiment with RPMI-8226 leukemia, 47.2%. Also, the growth in the experiment with OVCAR-8 ovarian is 63.5%; in the experiment on OVCAR-5 ovarian, 57.4%; in the experiment with OVCAR-4 ovarian, 28.7%; in the experiment on SK-OV-3 ovarian, 25%; with IGROV1 ovarian, 92.5%; in the experiment with OVCAR-3 ovarian, 38%. Moreover, the growth in the experiment on HS 578T breast was 75%; with NCI/ADR-RES ovarian, 22.6%.

Take `Nn1c(=O)c(=O)[nH]c2c(cnn2-c2ccccc2)c1=O`: the growth in the experiment on SK-MEL-2 melanoma is 122%; in the experiment on EKVX NSCLC, 98.9%; with SN12C renal, 105%; in the experiment with UO-31 renal it was 82.2%; with TK-10 renal, 109%; in the experiment with ACHN renal, 105%. For the same compound, the growth with CAKI-1 renal was 94.3%; with A498 renal it was 113%; in the experiment on CCRF-CEM leukemia it was 108%; in the experiment with MOLT-4 leukemia, 101%; with RPMI-8226 leukemia, 103%; with OVCAR-8 ovarian, 97.3%. For the same compound, the growth is 108% in the experiment on OVCAR-5 ovarian; 118% in the experiment with OVCAR-4 ovarian; 102% in the experiment with SK-OV-3 ovarian; 118% in the experiment with IGROV1 ovarian; 107% in the experiment with OVCAR-3 ovarian; 111% in the experiment on HS 578T breast. Further, the growth with NCI/ADR-RES ovarian is 106%.

(Values after PubChem BioAssay (NCI).)
